Laboratory results as given in PubChem BioAssay AID641 (Vanderbilt High Throughput Screening Facility, 2007).
In all, about 58,000 compounds went through this assay and about 3,400 (5.9%) were called active.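 How the source made its calls: active means luminescence count or its row- and column-corrected plate score outside the 99.7% band of the plate's sample wells, on either side; inactive means the rest.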 The entries come from a sample that favours actives as a whole.

The molecules below were run against D(1A) dopamine receptor (Homo sapiens) (UniProt P21728) (assay: D1 CRE-luciferase signal change, two-sided – cell-based, HEK293 D1, dopamine EC30, D1 allosteric modulator project, primary screen (AID 641)). Conditions: dopamine EC30 potentiation, at 10 µM, actives deviate in either direction.
Chain of D(1A) dopamine receptor (Homo sapiens) (P21728 whole entry, looked up): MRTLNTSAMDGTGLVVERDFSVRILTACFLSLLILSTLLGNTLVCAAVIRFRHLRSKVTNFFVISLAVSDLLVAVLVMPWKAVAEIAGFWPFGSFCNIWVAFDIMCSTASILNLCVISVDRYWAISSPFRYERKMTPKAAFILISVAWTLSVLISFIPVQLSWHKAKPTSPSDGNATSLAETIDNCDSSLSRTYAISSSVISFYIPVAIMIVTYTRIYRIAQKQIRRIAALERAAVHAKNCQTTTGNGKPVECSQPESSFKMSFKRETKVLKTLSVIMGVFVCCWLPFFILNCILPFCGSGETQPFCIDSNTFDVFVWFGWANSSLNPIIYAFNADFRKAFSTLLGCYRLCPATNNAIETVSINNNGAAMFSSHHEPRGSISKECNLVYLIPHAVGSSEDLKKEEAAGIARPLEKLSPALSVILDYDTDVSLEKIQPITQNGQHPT

B-score, active:
CCOc1ccc(-c2nnc3ccc(SC)nn23)cc1 -4.57
CCn1c(=N)c(S(=O)(=O)c2ccc(F)cc2)cc2c(=O)n3ccccc3nc21 4.93
CCCOC(=O)c1[nH]c2c(c1C)C(=O)CC(c1cc(OC)c(OC)c(OC)c1)C2 (stereo unspecified) -3.89
Cn1c(=O)c2[nH]c(NCC3CCCO3)nc2n(-c2ccccc2)c1=O (stereo unspecified) 2.53
C/C(Cl)=C\Cn1c(Nc2cccc(C)c2)nc2c1c(=O)n(C)c(=O)n2C 13.2
CC(Nc1nc(N2CCCC2)nc2ccccc12)c1ccccc1 (stereo unspecified) -4.18
COc1ccc(-c2nn3c(-c4ccccc4)nnc3s2)cc1OC 8.24
c1ccc2[nH]c(-c3nc4ccccc4[nH]3)nc2c1 -2.93
CC(C)C(=O)Nc1cccc(C(=O)Nc2ccc3c(c2)OCO3)c1 -3.26
COc1ccc(CCN(C)C(=O)C2CCCN(Cc3ccc(OC)c(OC)c3)C2)cc1OC (stereo unspecified) 5.3
O=c1cc(-c2ccccc2)nc(N2CCCCC2)[nH]1 4.97
N#Cc1nc(Cc2ccccc2)oc1NCCc1ccccc1 4.08
CCCn1c(=O)c2[nH]c(C3CCCC3)nc2n(CCC)c1=O 20
CCCSc1nc2c(c(=O)[nH]c(=O)n2C)n1CCc1ccccc1 18
CCn1cc(C(=O)NCC2COc3ccccc3O2)c2cc(OC)c(OC)cc2c1=O (stereo unspecified) 5.22
CCN(Cc1nc2ccccc2c(=O)[nH]1)Cc1cc(=O)oc2cc(C)c(C)cc12 -2.91
COc1ccc(N=Cc2c(O)[nH]c3ccccc23)cc1OC -2.18
CC(C)C1C2=C(CC(C)(C)CC2=O)ON1c1ccccc1 (stereo unspecified) 6.74

B-score, inactive:
CCn1nnc(NC(=O)c2c(OC)cccc2OC)n1 -0.273
C=CCNc1nc(C)nc(OC)n1 0.422
CCOC(=O)c1cnc2sccn2c1=O -0.341
CCc1nnc(NC(=O)C2CCCN2S(=O)(=O)c2ccccc2)s1 (stereo unspecified) -0.0231
NC(=O)c1ccccc1NC(=O)c1ccccc1F -0.754
COc1ccc(NC(=O)CN2CCN(S(=O)(=O)c3ccc(F)cc3)CC2)cc1Cl 0.0874
COc1ccccc1NC(=O)C1=C(C)NC2=C(C(=O)CCC2)C1c1ccc(C)o1 (stereo unspecified) 0.26
Cc1ccc(N2C(=O)c3oc4ccccc4c(=O)c3C2c2cccnc2)nc1 (stereo unspecified) 0.194
Brc1cccc(-c2nnc3n2CCC3)c1 0.138
N#Cc1nc(Cc2cccc3ccccc23)oc1NCc1ccc2c(c1)OCO2 -0.388
COc1ccc(S(=O)(=O)N(CCCN2CCCC2=O)Cc2cc3c(C)ccc(C)c3[nH]c2=O)cc1 0.354
NC(=O)C1CC=CCC1C(=O)OCC(Cl)=C(Cl)Cl (stereo unspecified) -0.419
Cc1cc(N2CCN(Cc3ccc4c(c3)OCO4)CC2)n2ncnc2n1 0.443
CCCc1nc(N2CCN(C)CC2)c2sc(=S)n(-c3ccccc3)c2n1 0.374
Cc1noc(C)c1S(=O)(=O)N1CCCC(C(=O)Nc2nccs2)C1 (stereo unspecified) -0.254
COc1ccc(NC(=O)c2cccc(NC(=O)c3ccco3)c2)c(OC)c1 -0.0282
CCOc1ccccc1NC(=O)C1CCC(CNc2c(N3CCOCC3)c(=O)c2=O)CC1 (stereo unspecified) -0.266
Cc1cccc(Cn2c(SCCO)nc3c2c(=O)n(C)c(=O)n3C)c1 0.248
Clc1ccc(C2CC(c3cccs3)n3ncnc3N2)cc1Cl (stereo unspecified) 2.58
O=C(CN1C(=O)CSc2ncccc21)N1CCOCC1 -0.0289
CCOC(=O)c1[nH]c2c(c1C)C(=O)CC(c1ccc(N(C)C)cc1)C2 (stereo unspecified) -1.04
CCCC(C)n1[nH]c(=O)c2c(C)cc(C)nc21 (stereo unspecified) 1.59
N#Cc1c(/N=C/N2CCCC2)oc(-c2ccccc2)c1-c1ccccc1 0.952
O=C1c2oc3ccc(Br)cc3c(=O)c2C(c2cccc(F)c2)N1CCO (stereo unspecified) -0.882
COc1cccc(CNC(=O)C2CCN(S(=O)(=O)c3cccc4cccnc34)CC2)c1 0.421
Cc1nc2cc(-c3ccc(F)cc3)nn2c(N2CCOCC2)c1C 3.86
CCOC(=O)CN1C(=O)C(O)(CC(=O)c2ccccn2)c2ccccc21 (stereo unspecified) -0.341
Cc1cc(C)c(S(=O)(=O)NCCCN2CCOCC2)cc1Br 0.0527
O=C(Nc1nc(-c2ccncc2)cs1)C1COc2ccccc2O1 (stereo unspecified) 1.39
CC(C)OC(=O)CN1C(=O)c2ccccc2C1=O 0.49
CN(C)CCNC(CC(=O)Nc1ccc(Cl)c(Cl)c1)C(=O)O (stereo unspecified) 0.834
CCOC(=O)N1CCN(Cc2nc3c(c(=O)n(C)c(=O)n3C)n2Cc2ccccc2)CC1 -0.0843
CCC(=O)N1c2ccc(S(=O)(=O)CCC(=O)N3CCN(c4ccccc4)CC3)cc2CC1C (stereo unspecified) 0.966
Cc1ccc(-c2csc3nnc(SCC(=O)NCc4ccco4)n23)cc1 1.29
CCN(CC)CCN1C(=O)C(=O)/C(=C(/O)c2ccc(OC)c(OC)c2)C1c1ccccn1 (stereo unspecified) -0.322
COc1ccccc1NC(=O)CSc1nnc(Cc2cccn2C)n1-c1ccc(F)cc1 -0.801
Cc1cccc(OCc2nnc(SCC(=O)N3CCN(C(=O)c4ccco4)CC3)n2C)c1C -0.00929
COc1ccc(OCC(=O)N2CCOCC2)cc1 0.809
CCOC(=O)[C@H]1CCC[C@@H](NS(=O)(=O)c2ccc(NC(C)=O)cc2)C1 -0.0967
Cc1cccn2c(=O)c3cc(C(=O)NCc4ccccn4)n(C)c3nc12 0.762
CCOC(=O)N1CCN(C(=O)c2cnc3n(c2=O)CCS3)CC1 0.461
COc1ccc(N2CCN(C(c3cc4ccc(C)cc4[nH]c3=O)c3nnnn3C3CCCC3)CC2)cc1 (stereo unspecified) 0.0349
COc1ccc(CCNC(=O)CSc2nc(C)nc3c2oc2ccccc23)cc1OC 1.41
Cn1c(=O)[nH]c(=O)c2c1nc(N1CCN(CCO)CC1)n2CCSc1nc2ccccc2s1 0.525
CCOc1cccc(C(=O)Nc2cccnc2)c1 0.108
O=C(O)c1ccc(-n2cccc2)cc1O -0.446
Cc1ccc(C)n1C(Cc1ccccc1)C(=O)O (stereo unspecified) 1.32
COc1ccc(/C(O)=C2/C(=O)C(=O)N(CCCN(C)C)C2c2ccccc2)cc1OC (stereo unspecified) -0.187
O=C(CSC1=NCCS1)Nc1nc(-c2ccccc2)cs1 2.09
CN(CCC#N)c1ncnc2scc(-c3ccccc3)c12 1.98
CCCS(=O)(=O)N1CCC(C(=O)NCCCN(C)Cc2ccccc2)CC1 -0.981
CCS(=O)(=O)NCCc1ccc(OC)c(OC)c1 0.864
CC(NC(=O)CN1CCN(Cc2ccc(Cl)cc2)C1=O)c1ccc2c(c1)OCCO2 (stereo unspecified) -0.383
Cn1c(C(=O)NCCCN2CCCCC2)cc2sccc21 -0.452
COc1cc(C(O)c2nc3ccccc3n2C)cc(OC)c1OC (stereo unspecified) -0.575
COC(=O)Nc1c(C)n(C)n(-c2ccccc2)c1=O -1.4
Cn1nnnc1SCc1cc(=O)[nH]c2ccccc12 0.325
COc1ccc(S(=O)(=O)N2CCOCC2)cc1C(=O)Nc1nc2ccccc2s1 -0.687
CC(C)(C)n1nnnc1C(c1ccc2ncccc2c1)N1CCSCC1 (stereo unspecified) -0.519
Cc1cc(Nc2ccc(Br)cc2F)n2ncnc2n1 -0.165
COc1cc(OC)c(NC(=O)c2ccc(Br)o2)cc1Cl -0.284
O=C(COC(=O)c1ccc(Oc2ccccc2)cc1)Nc1nnc(-c2ccccc2)o1 -1.16
CCn1cc(C(=O)N2CCN(Cc3ccc4c(c3)OCO4)CC2)c2cc(OC)c(OC)cc2c1=O -1.2
c1nnc2c3c4c(sc3ncn12)CCC4 0.277
COC(=O)Cn1c(=NC(=O)CSCC(=O)Nc2cc(C)on2)sc2ccccc21 -0.763
COc1cc2[nH]c(=O)n(CCC(=O)NC3CCN(Cc4ccccc4)CC3)c(=O)c2cc1OC -0.633
Cc1cc(=O)oc(C)c1C(=O)Nc1cnc2ccccc2c1 -0.206
Cn1cccc1C(=O)NC(=O)COC(=O)Cc1coc2ccc3ccccc3c12 -0.19
Cc1ccnc(N2CCCC(C(=O)Nc3cc(F)ccc3C)C2)n1 (stereo unspecified) -0.197
Cc1ccc(N2C(=O)CC(NCc3ccc4c(c3)OCO4)C2=O)cc1Cl (stereo unspecified) 0.36
CC(=O)c1cccc(NC(=O)c2ccncc2)c1 -0.215
COC(=O)c1oc2ccc(Br)cc2c1NC(C)=O 0.0355
CCC(=O)N1CCc2cc(S(=O)(=O)NC(C(=O)N3CCc4ccccc4C3)C(C)C)ccc21 (stereo unspecified) 1.68
O=C(C1CC1)N1CCN=C1SCc1ccc(Cl)cc1 0.0469
CC(C)(C)NC(=O)C(c1ccncc1)N(C(=O)CNC(=O)c1ccco1)c1ccc2c(c1)OCO2 (stereo unspecified) 1.5
COc1ccc(S(=O)(=O)N2CCC(C(=O)N3CCOCC3)CC2)cc1OC 1.55
O=C(Nc1c(Cl)cccc1Cl)C1CCC1 -0.785
O=C(CSc1ncccn1)NCCc1ccccc1 0.879
Nc1nnc(C2CCCC2)s1 -1.25
COc1ccc(-c2cc(C(F)(F)F)n3nc(C(=O)N4CCOCC4)c(Cl)c3n2)cc1 -1.29
Cc1cccc(NC(=O)CSC(N)=O)c1C -0.0507
CCNc1nc(SCCOc2ccccc2)nc(N(C)C)n1 1.16
C=CCc1cccc2cc(C(=O)N3CCN(C(=O)OCC)CC3)c(=O)oc12 -0.147
